Experimental data: PubChem BioAssay (NCATS)
Results filed as inconclusive are left out. Active and inactive are the calls of the source. Unless noted, calls come from the whole dose curve; as a rule, active = well fitted curve in the direction sought with a large enough effect; inconclusive = small, poorly fitted or top-dose-only effect, or another doubt; inactive = no such curve, though single readings can be large; an effect the other way counts as inactive or inconclusive.

What was measured:
[1] = Cell Viability - N2a (AID 540); details: N2a mouse neuroblastoma cell viability; activity change, negative = cytotoxicity: at 92.2 µM (top of the series);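 note: plate controls were DMSO alone for no effect and tamoxifen control for full effect; nearly all actives have a fitted effect of over 45% in size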
Summary of the method: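 Mouse neuroblastoma N2a cells, 1500/well, exposed to compounds 40 h at 37 °C in complete medium. Viability measured as cellular ATP by CellTiter-Glo luminescence; AC50 from Hill fits of concentration-response.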

[2] = Cell Viability - NIH 3T3 (AID 541);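 note: plate controls were DMSO alone for no effect and tamoxifen positive control for full effect; nearly all actives have a fitted effect of over 25% in size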
Summary of the method: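 Mouse NIH 3T3 fibroblasts, 1000 cells/well, rested 5 hr at 37 °C, then exposed to compound for 40 hr at 37 °C in complete medium. Viability read as intracellular ATP by CellTiter-Glo luminescence; AC50 from Hill-equation fits of concentration-response data.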

[3] = Cell Viability - HUV-EC-C (AID 542); note: % is set by controls: 0 for no effect and ±100 for the full control effect; nearly all actives have a fitted effect of over 35% in size
Summary of the method: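 HUV-EC-C human vascular endothelial cells, 1000/well, exposed to compound for 40 hr at 37 °C in complete medium. Intracellular ATP was read by CellTiter-Glo luminescence. AC50 came from Hill-equation fits of concentration-response data.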

[4] = Cell Viability - H-4-II-E (AID 543); note: % is set by controls: 0 for no effect and ±100 for the full control effect; nearly all actives have a fitted effect of over 35% in size
Summary of the method: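 Rat hepatoma H-4-II-E cells, 1500 per well, treated 40 h at 37 °C in complete medium. Cellular ATP read by CellTiter-Glo luminescence; AC50 from Hill fits of concentration-response.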

[5] = Cell Viability - SH-SY5Y (AID 544);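 note: 0% = DMSO alone and -100% = 100 µM tamoxifen; nearly all actives have a fitted effect of over 55% in size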
Summary of the method: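 SH-SY5Y human neuroblastoma cells (1500/well) incubated 5 h, then compound-treated 40 h at 37 °C in complete medium. Viability read as intracellular ATP by CellTiter-Glo luminescence after 20 min; AC50 from Hill-equation fits of qHTS concentration-response.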

[6] = Cell Viability - Renal Proximal Tubule (AID 545);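 note: 0% = DMSO only and -100% = 100 µM tamoxifen; nearly all actives have a fitted effect of over 40% in size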
Summary of the method: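 Viability taken as intracellular ATP (CellTiter-Glo luminescence) after 40 hr, 37 °C compound treatment of primary proximal tubule cells from rat kidney, 1000 cells/well; Hill-equation fits of qHTS concentration-response data gave AC50.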

[7] = Cell Viability - Mesenchymal (AID 546);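 note: cells exposed to compound for 40 hours before reading; 0% = DMSO only and -100% = 100 µM tamoxifen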
Summary of the method: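 AC50 values reflect the drop in intracellular ATP in a human kidney mesenchymal line derived from normal glomeruli. Treatment lasts 40 hr at 37 °C in complete medium, and the signal comes from CellTiter-Glo luminescence.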

[8] = Cellular Toxicity (caspase-3) HepG2 (AID 654);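 note: cells exposed to compound for 16 hours before reading; 0% = DMSO alone and 100% = caspase signal from 100 µM tamoxifen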
Summary of the method: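 HepG2 cells (1500/well) were treated 16 h at 37 °C in complete medium, then caspase 3/7 activity was read by Caspase-Glo luminescence. Data were normalized to DMSO and 100 uM tamoxifen; AC50 came from Hill-equation fits of qHTS concentration-response.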

[9] = Cellular Toxicity (caspase-3) Jurkat (AID 655);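 note: cells exposed to compound for 16 h at 37 °C before reading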
Summary of the method: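 Luminescent Caspase-Glo 3/7 read-out (20 min, room temperature) after 16 h compound treatment at 37 C of 5000 Jurkat cells per well. AC50 derived by Hill-equation fitting, scaled between DMSO basal and 100 uM tamoxifen stimulation.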

[10] = Cellular Toxicity (caspase-3) HUV-EC-C (AID 656);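 note: 0% = DMSO basal and 100% = 100 µM tamoxifen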
Summary of the method: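 Luminescent Caspase-Glo 3/7 readout after 16 h, 37 °C compound exposure of HUV-EC-C endothelial cells, 1000 per well, complete medium. AC50 derived by Hill fitting, with DMSO as baseline and 100 uM tamoxifen as full activation.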

[11] = Cellular Toxicity (caspase-3) SHSY5Y (AID 657)
Summary of the method: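 Luminescent Caspase-Glo 3/7 read-out, 1 hr room temperature, follows 16 hours of compound treatment of SH-SY5Y cells at 37 °C. Normalization: DMSO basal, 10 uM staurosporine as 100%; AC50 values from Hill-equation concentration-response fits.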

[12] = Cellular Toxicity (caspase-3) BJ (AID 658);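 note: 0% = DMSO basal and 100% = 10 µM staurosporine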
Summary of the method: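 Readout: Caspase-Glo 3/7 luminescence increase in BJ cells after 16 hr treatment at 37 °C. Staurosporine and tamoxifen served as positive controls; AC50 values came from Hill modelling of data normalized to DMSO and 10 uM staurosporine.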

[13] = Cellular Toxicity (caspase-3) MRC-5 (AID 659);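 note: 0% = DMSO basal and 100% = 10 µM staurosporine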
Summary of the method: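 Concentration-dependent caspase 3/7 activation is measured in human normal lung fibroblasts (MRC-5) following 16-hour treatment. AC50 values come from standard Hill-equation modeling of luminescence normalized to DMSO and 10 uM staurosporine.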

[14] = Cellular Toxicity (caspase-3) Mesangial (AID 660);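 note: cells exposed to compound for 16 h before the caspase read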
Summary of the method: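 Human renal glomerular mesangial cells, 1000/well, 5 h at 37 C before 16 h compound treatment. Caspase-Glo 3/7 luminescence after 20 min; normalized to DMSO and 100 uM tamoxifen, AC50 from Hill fit.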

[15] = Cellular Toxicity (caspase-3) SK-N-SH (AID 661);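 note: 0% = DMSO basal and 100% = 10 µM staurosporine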
Summary of the method: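 Human SK-N-SH neuroblastoma cells, 1500/well, were exposed to compounds for 16 hours at 37 °C. Caspase-Glo 3/7 luminescence was normalized to DMSO (basal) and 10 uM staurosporine (100%), and AC50 came from a Hill fit.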

[16] = Cellular Toxicity (caspase-3) H-4-II-E (AID 663);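 note: cells exposed to compound for 16 hr before readout; 0% = DMSO basal and 100% = 100 µM tamoxifen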
Summary of the method: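 Apoptosis induction is scored as increased luminescence from caspase 3/7 substrate cleavage in rat hepatoma H-4-II-E cells exposed to compound for 16 hr. Activity is scaled between DMSO and 100 uM tamoxifen.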

[17] = molecular target: Mitogen-activated protein kinase 10 (Mus musculus) (UniProt Q61831); test: JNK3 AlphaScreen Assay (AID 530; active = well fitted curve in either direction with a large enough effect, not every such curve was filed as active;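 note: kinase came from lysate of stimulated human HepG2 cells; signal reports phosphorylation of biotinylated GST-cJun 1-79 at Ser73 with 10 µM ATP; % is set by controls: 0 for no effect and ±100 for the full control effect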)
Summary of the method: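 Compound titrations were preincubated 15 minutes at room temperature with substrate, antibody and pre-activated JNK3-containing HepG2 lysate. Reactions were started with 10 uM ATP and stopped with EDTA-containing bead buffer for AlphaScreen detection.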

Nc1ccc(Cl)cc1
inactive: activity change, negative = cytotoxicity [1] -1.41% | Potency [2] | Potency [3] | Potency [4] | Potency [5] | Potency [6] | Potency [7] | outcome [8] | outcome [9] | outcome [10] | outcome [11] | outcome [12] | outcome [13] | outcome [14] | outcome [15] | outcome [16]

COc1ccc(C(c2ccc(OC)cc2)C(Cl)(Cl)Cl)cc1
inactive: Potency [2] | Potency [3] | Potency [7] | outcome [8] | outcome [9] | outcome [10] | outcome [11] | outcome [12] | outcome [13] | outcome [14] | outcome [15] | outcome [16]

O=C(O)C(Cl)Cl
inactive: activity change, negative = cytotoxicity [1] 2.37% | Potency [2] | Potency [3] | Potency [4] | Potency [5] | Potency [6] | Potency [7] | outcome [8] | outcome [9] | outcome [10] | outcome [11] | outcome [12] | outcome [13] | outcome [14] | outcome [15] | outcome [16]

COC(C)(C)CCCC(C)C/C=C/C(C)=C/C(=O)OC(C)C (stereo not drawn)
inactive: activity change, negative = cytotoxicity [1] -12% | Potency [2] | Potency [3] | Potency [4] | Potency [5] | Potency [6] | Potency [7] | outcome [8] | outcome [9] | outcome [10] | outcome [11] | outcome [12] | outcome [13] | outcome [14] | outcome [15] | outcome [16]

O=S(=O)(c1ccc(Cl)cc1)c1ccc(Cl)cc1
inactive: activity change, negative = cytotoxicity [1] -29.1% | Potency [3] | Potency [4] | Potency [5] | Potency [6] | Potency [7] | outcome [8] | outcome [9] | outcome [10] | outcome [11] | outcome [12] | outcome [13] | outcome [14] | outcome [15] | outcome [16]

c1cc2ccc3cccc4ccc(c1)c2c34
inactive: activity change, negative = cytotoxicity [1] 2.91% | Potency [2] | Potency [3] | Potency [4] | Potency [5] | Potency [6] | Potency [7] | outcome [8] | outcome [9] | outcome [10] | outcome [11] | outcome [12] | outcome [13] | outcome [14] | outcome [15] | outcome [16]

OCCCBr
inactive: outcome [17] | activity change, negative = cytotoxicity [1] 9.77% | Potency [2] | Potency [3] | Potency [4] | Potency [5] | Potency [6] | Potency [7] | outcome [8] | outcome [9] | outcome [10] | outcome [11] | outcome [12] | outcome [13] | outcome [14] | outcome [15] | outcome [16]
